# HCV inhibitor: inhibitors of hepatitis C virus infection; Huh7.5.1 HCVcc-Cre infection, luciferase reporter, 44 h; Potency, µM (top dose mostly 41.8 µM), for the others: top-dose activity change, negative = inhibition, usual class: inhibitors; hit rate 3.4% among 340,000; AID 651820; also: potency is read from the fitted curve at half-maximal effect; % is scaled to controls: 0 for no effect and ±100 for the full control effect
#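 Whole-lifecycle infectious HCVcc-Cre system; cells 1,000/well, compound then virus (~0.5 moi) added 4 h after plating, 44 h culture. Luciferase read 15 sec following 15 min substrate incubation, room temp.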
# Cycloheximide cs: counter-screen hit for Shiga toxin inhibitors, cycloheximide | cell reporter, cycloheximide protein synthesis inhibition counterscreen | max response, % | hit rate 12% among 300,000; in the data active = max response mostly above about 13%, no sharp cut-off; inactive = mostly below about 14%; also: read at 38.3 µM for the half of the compounds with a filed dose; 0% is about no effect
# Pf growth 48h: inhibits P. falciparum growth in the first generation, 48 h; P. falciparum luciferase growth in erythrocytes, 48 h; Potency, µM (doses to about 28.7 µM), for the others: top-dose activity change, negative = inhibition, actives largely listed as inhibitors; hit rate 5.9% among 310,000; also: potency is read from the fitted curve at half-maximal effect; % is scaled to controls: 0 for no effect and ±100 for the full control effect
#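 Cell-based growth assay: transgenic P. falciparum expressing firefly luciferase, cultured in red cells within RPMI 1640 containing 0.5% w/v Albumax, 24 mM bicarbonate and gentamycin. A drop in luciferase activity indicates inhibition.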
# Shiga inhibitor: inhibitors of Shiga toxin in Vero cells. Vero cells, Shiga toxin protein synthesis inhibition reporter. inhibition, % at 38.7 µM. hit rate 9.2% among 290,000; in the data active = inhibition mostly above about 28%, no sharp cut-off; inactive = mostly below about 43%; also: 0% is about no effect
# Pf growth 96h: inhibits malaria parasite growth, 96 h; P. falciparum luciferase reporter growth, 96 h; Potency, µM (series often up to 28.7 µM), without a hit: at the highest dose activity change, negative = inhibition, hits mostly inhibitors; hit rate 6.9% among 320,000; AID 504834; also: potency is read from the fitted curve at half-maximal effect; % is scaled to controls: 0 for no effect and ±100 for the full control effect
#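 Two-generation exposure (96 h) targets delayed-death phenotype. Reporter parasites carrying integrated firefly luciferase, in red cells at 2% hematocrit and 0.05% parasitemia final, kept at 37 C, 5% CO2; luminescence loss indicates inhibition.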
# HCMV inh: inhibitors of human cytomegalovirus | HFF cells, HCMV-luciferase reporter, 72 h; hits give low values | activity change, negative = inhibition, % at 57.5 µM | hit rate 4.5% among 410,000 | AID 1259415; in the data active = activity change below about -60%; inconclusive = no clear call, values can overlap the other calls; inactive = above about -39%; also: % is scaled to controls: 0 for no effect and ±100 for the full control effect
#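 Luciferase read-out from HCMV-luciferase-infected HFFs (MOI 1 PFU/cell) 72 h post infection at 37C; compounds added after 16 h cell attachment; activity normalized between buffer-only basal and Salinomycin (10uM) inhibitor controls.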
# Starred values were filed as active, the others as inactive; i = inactive; ? = inconclusive; nt = no result shown; ! = a repeat was not active; [ ] = dose if it differs, or a comment. Shown are actives, neighbours in structure and some others; about 21% of the full set was active somewhere. Unless noted, calls follow the shape of the dose curve; as a rule, active = well fitted inhibition curve with a large enough effect; inconclusive = small, poorly fitted or top-dose-only effect, or another doubt; inactive = no such curve, though single readings can be large or run the other way.
SMILES,HCV inhibitor,Cycloheximide cs,Pf growth 48h,Shiga inhibitor,Pf growth 96h,HCMV inh
O=C(NCCCN1CCN(c2cccc(Cl)c2)CC1)c1cnn(-c2ccc(F)cc2)c1-n1cccc1,nt,nt,nt,nt,nt,-24
Cc1ccc(CNc2ncnc3c2cnn3-c2ccccc2)cc1,0%,1,13%,-5,-20%,6
CCc1ccc(-c2nn(CC(=O)Nc3ccccc3C)c3c2cnc2ccc(C)cc23)cc1,nt,nt,nt,nt,nt,-3
Cc1ccc(NC(=O)c2ccccc2SCC(=O)N2CCCC2)cc1S(=O)(=O)N(C)C,-7%,2,?,4,6.6µM*,7
CC(C)c1c(C(=O)Nc2ccccc2)c(-c2ccccc2)c(-c2ccc(F)cc2)n1CC[C@@H](O)C[C@@H](O)CC(=O)O,nt,4,nt,0,nt,-67*
COc1ccc2c(c1)NC(c1ccc(N(C)C)cc1)c1cccn1-2 (stereo not given),-11%,25*,-18%,79*,?,-21
Cc1ccc(CNS(=O)(=O)c2cc(F)ccc2CN2C(=O)c3cccnc3C2=O)o1,15%,3,26%,16,?,1
COc1cccc(C(c2c(NC(=O)c3ccccc3)sc(C)c2C)N2CCN(C)CC2)c1 (stereo not given),4%,-5,12µM*,-7,?,-36
CCOC(=O)N1CCN(C(=O)CN(c2ccccc2F)S(=O)(=O)c2ccc(C)cc2)CC1,nt,nt,nt,nt,nt,-7
CCCCC[C@@H]1CCCCC[C@H](O)C[C@@H](O)[C@@H](O)/C=C/C(=O)O1,nt,nt,nt,nt,nt,-20
CCCS(=O)(=O)c1nnnn1-c1cccc(OC)c1,8.9µM*,-1,?,2,-1%,nt
COc1ccc(C(=O)C=Cc2ccc(OCc3ccccc3)c(OC)c2)cc1OC,nt,nt,nt,nt,nt,-8
COc1ccccc1NC(=O)c1ccc(Br)o1,?,14*,18%,31,-7%,36
Cn1cccc1CC(=O)N/N=C/C=C/c1ccccc1,-1%,25*,57%,82*,45%,-3
CN(Cc1ccccc1)C(=O)c1nc(-c2ccc(Cl)cc2)n2c1CCCCC2,nt,nt,nt,nt,nt,0
O=C(CCN1CCN2CCCC2C1)N1c2ccccc2Sc2ccc(Cl)cc21 (stereo not given),?,-2,?,-11,11µM*!,-1
Cc1ccc(N(CC(=O)NCc2ccccc2)S(=O)(=O)c2c(C)noc2C)cc1,13%,-3,0%,14,?,-38
Cc1cccc(NC(=O)C(=O)NCc2ccccn2)c1,18%,59*,154%,168*,143%,108
CCCCCCCCCCCCOCCOCCOCCOCCOCCOCCOCCOCCOCCO,nt,-1,?,6,11µM*,nt
CC1(C)CC(=O)C(C2(O)C(=O)N(Cc3ccccc3)c3ccccc32)CO1 (stereo not given),0%,-6,-18%,29,130%,-16
NCCC(=O)N1c2ccccc2Sc2ccc(Cl)cc21,?,-9,?,-17,-3%,35
CC(=O)Nc1cccc(-c2csc(Nc3ccc(C)cn3)n2)c1,?,69*,32%,98*,?,9
Nc1ccc(C(=O)Oc2ccc([N+](=O)[O-])cc2)c(O)c1,nt,-6,5%,10,99%,nt
O=C(NCc1ccc(F)cc1)C(c1ccc(Cl)cc1)N(C(=O)c1csnn1)C1CC1 (stereo not given),6%,-5,-8%,-4,-18%,-15
Cc1cc(F)ccc1S(=O)(=O)Nc1ccccc1C(=O)NC1CCN(Cc2ccccc2)CC1,?,nt,2.9µM*,nt,3.3µM*,-11
SMILES,HCV inhibitor,Cycloheximide cs,Pf growth 48h,Shiga inhibitor,Pf growth 96h,HCMV inh
CC[C@H](C)[C@H](NC(=O)[C@H](Cc1ccccc1)NC(=O)[C@H](CCC(=O)O)NC(=O)[C@H](CCCCN)NC(=O)[C@H](C)NC(=O)[C@H](C)NC(=O)[C@H](CCC(N)=O)NC(=O)CNC(=O)[C@H](CCC(=O)O)NC(=O)[C@H](CC(C)C)NC(=O)[C@H](Cc1ccc(O)cc1)NC(=O)[C@H](CO)NC(=O)[C@H](CO)NC(=O)[C@@H](NC(=O)[C@H](CC(=O)O)NC(=O)[C@H](CO)NC(=O)[C@@H](NC(=O)[C@H](Cc1ccccc1)NC(=O)[C@@H](NC(=O)CNC(=O)[C@H](CCC(=O)O)NC(=O)[C@H](C)NC(=O)[C@@H](N)Cc1cnc[nH]1)[C@@H](C)O)[C@@H](C)O)C(C)C)C(=O)N[C@@H](C)C(=O)N[C@@H](Cc1c[nH]c2ccccc12)C(=O)N[C@@H](CC(C)C)C(=O)N[C@H](C(=O)N[C@@H](CCCCN)C(N)=O)C(C)C,nt,10,nt,-3,nt,nt
CN(C)c1nc(/C=C(\C#N)C(N)=O)c(Cl)n1-c1ccc(F)cc1,-7%,-2,48%,2,-19%,-6
CC(=O)c1c(C)n(C2CCCCC2)c2ccc(O)cc12,10µM*,-8,?,11,i,-66*
Cc1ccc(Cn2cc(C(=O)c3ccc(F)cc3)c(=O)c3cc4c(cc32)OCCO4)cc1,?,-3,-25%,0,12µM*,-4
O=C(O)c1cc2ccccc2oc1=O,?,43*,19%,58*,27%,49
CCCCOC(=O)NS(=O)(=O)c1sc(CC(C)C)cc1-c1ccc(Cn2c(CC)nc3c(C)cc(C)nc32)cc1,13µM*,nt,15µM*,nt,?,nt
O=C(Nc1ccc(Cl)cc1)c1csc(N2CCN(Cc3ccccc3)C2=O)n1,nt,nt,nt,nt,nt,-12
O=C(CCn1c(=O)c2sccc2n(CC(=O)Nc2ccccc2)c1=O)NCc1ccccc1Cl,nt,nt,nt,nt,nt,-28
COc1ccc(CCNC(=O)CSc2ccsc2[N+](=O)[O-])c(OC)c1,-14%,-1,?,3,1.7µM*,-17
O=C(O)/C=C/C(=O)Nc1ccc2nccnc2c1,4%,23*,2%,46,-9%,-9
COc1ccc(-c2sc3cc(OC)c(OC)cc3c2C#CCCO)cc1,?,nt,?,nt,?,-18
CC(=O)c1ccc(CCCc2ccc(C(C)=O)cc2)cc1,-2%,nt,nt,nt,nt,52
COc1ccc(NC2CCCN(C(=O)CN3CCOC3=O)C2)cc1OC (stereo not given),9%,-3,12%,-5,13%,-33
COc1ccc(-c2nc(Cn3c(SCc4ccc(C)cc4)nc4ccncc43)c(C)o2)cc1OC,?,48*,nt,101*,?,7
COC(=O)C1=C(C(=O)OC)[C@@H]2N(C)c3ccc(OC)cc3[C@@]23C[C@@H](C(=O)OC)N(C(=O)NCCBr)C3=N1,-3%,nt,nt,nt,nt,33
C=CCOc1ccn(C)c(=O)n1,2%,-2,1%,-13,0%,-12
CCn1cnnc1SCC(=O)Nc1ccccc1C(=O)NC1CC1,8%,nt,nt,nt,nt,29
CC(NC(=O)COC(=O)C12CC3CC(CC(Br)(C3)C1)C2)c1ccccc1 (stereo not given),10%,nt,nt,nt,nt,-15
O=C(/C=C/c1ccc2c(c1)OCO2)Nc1nc(-c2ccccc2)cs1,6.3µM*,2,?,39,?,?
COc1ccc(NC(=O)N2CCN3CCCCC3C2)cc1OC (stereo not given),nt,nt,nt,nt,nt,-31
O=C(c1cccc(Cl)c1)C1CCCN(Cc2ccc(N3CCNC3=O)cc2)C1 (stereo not given),-28%,1,?,19,9.3µM*,-15
O=C1C2CCCN2C(c2ccc(F)cc2)N1c1ccc(Cl)cc1 (stereo not given),-10%,4,nt,17,26%,-77*
O=C1Nc2ccccc2Sc2ccccc21,0%,-4,-1%,-32,4%,-9
Cc1ccc2c(c1)-c1onc(C(=O)N(C)c3cccc(C(F)(F)F)c3)c1CO2,nt,nt,nt,nt,nt,-22
